Bioassay records as filed in PubChem.
TGFb inhibitor = TGF-b pathway inhibition; HepG2 CAGA-GFP TGF-b/SMAD3 reporter, GFP fluorescence, 18 h; TGF-beta stimulated, 500 pg/mL final; 410,000 tested, 1.2% active; Potency, µM (series often up to 46.1 µM), for inactives: at the highest dose activity, negative = inhibition, most hits filed as inhibitors; further: on the % scale 0 is the no-effect control and ±100 the full control effect; nearly all actives have a fitted effect of over 65% in size
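HEPG2 CAGA-GFP cells (1000/well, DMEM with 1% FBS) were pre-incubated 2 h at 37 degrees C, given compound by pin tool, then stimulated with TGF-beta at 500 pg/mL final for 18 h before per-cell GFP fluorescence imaging.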
ATXN2 expr inh = inhibitors of ATXN2 expression; Potency, µM (highest dose often 57 µM), without a hit: at the highest dose activity change, negative = inhibition, actives largely listed as inhibitors; HEK-293 ATXN2-luciferase reporter, luminescence, 24 h; 360,000 tested, 0.72% active; further: on the % scale 0 is the no-effect control and ±100 the full control effect; nearly all actives have a fitted effect of over 55% in size
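qHTS (up to 57 uM final) was run with 24 h compound exposure of reporter cells at 37 °C. Each well was multiplexed: SteadyGlo luminescence measured ATXN2-luciferase expression after a fluorogenic Gly-Phe-AFC viability readout (25 uM final).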
HepG2 tox-1 = HepG2 cytotoxicity, counter-screen for TGF-b inhibitors; AID 588856; 410,000 tested, 0.76% active; Potency, µM (series often up to 46.1 µM), without a hit: at the highest dose activity change, negative = cytotoxicity, most hits filed as cytotoxic; HepG2 CAGA-GFP viability, ATP luminescence, 18 h
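CellTiter-Glo luminescence gave cytotoxicity after 18 hours at 37 degrees C. The cells were HepG2 CAGA-GFP in 1% FBS DMEM, stimulated with 500 pg/mL TGF-beta after compound addition. %Activity was normalised to no-cell wells (complete cell-killing) and DMSO (no toxicity), and curves were fitted and classified.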
ALOX12 inh = inhibitors of human 12S-lipoxygenase ALOX12; 580,000 tested, 1.1% active; P18054; Potency, µM (highest dose often 108 µM), for the others: at the highest dose activity change, negative = inhibition, hits mostly inhibitors; AID 1671190; purified 12hLO, xylenol orange hydroperoxide absorbance; further: on the % scale 0 is the no-effect control and ±100 the full control effect
Target sequence (P18054 whole entry, looked up): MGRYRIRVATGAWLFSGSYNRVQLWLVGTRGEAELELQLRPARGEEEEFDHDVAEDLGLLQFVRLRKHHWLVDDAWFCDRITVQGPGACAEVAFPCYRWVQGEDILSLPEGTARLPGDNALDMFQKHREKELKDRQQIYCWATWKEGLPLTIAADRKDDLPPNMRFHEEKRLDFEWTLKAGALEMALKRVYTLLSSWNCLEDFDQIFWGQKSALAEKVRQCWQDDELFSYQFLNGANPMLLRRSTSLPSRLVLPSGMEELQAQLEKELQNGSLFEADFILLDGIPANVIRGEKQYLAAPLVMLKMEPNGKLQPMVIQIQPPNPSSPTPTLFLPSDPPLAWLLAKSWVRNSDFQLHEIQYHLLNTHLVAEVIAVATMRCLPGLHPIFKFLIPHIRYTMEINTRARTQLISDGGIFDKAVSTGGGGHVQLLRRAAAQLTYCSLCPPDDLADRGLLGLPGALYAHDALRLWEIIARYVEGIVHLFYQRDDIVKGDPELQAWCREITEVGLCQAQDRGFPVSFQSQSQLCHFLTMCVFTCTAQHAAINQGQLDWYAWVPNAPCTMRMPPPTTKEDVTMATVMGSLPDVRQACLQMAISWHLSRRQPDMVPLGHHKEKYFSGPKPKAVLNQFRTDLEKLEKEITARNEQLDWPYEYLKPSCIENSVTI
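Purified human 12hLO at 150 nM in 25 mM Hepes, 0.01% Triton X-100, pH 7.0, preincubated 15 min at room temperature with compound. Reaction started with 40 uM arachidonic acid, 30 min at room temperature. Hydroperoxide measured by Fe-xylenol orange, 573/405 nm absorbance ratio.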
S2 tox = reduces viability in counter-screen for ATXN expression inhibitors; S2 cells (HEK-293 line with an ATXN2-luciferase reporter) viability, CellTiter-Fluor protease fluorescence, 24 h; Potency, µM (series often up to 56.7 µM), most hits filed as cytotoxic; 400,000 tested, 0.49% active; further: nearly all actives have a fitted effect of over 40% in size
TGFb CAGA inh = confirmation of TGF-b signaling inhibitors in HepG2 reporter cells; shares compounds with TGFb inhibitor; HepG2 CAGA-GFP TGF-b reporter, GFP fluorescence, 18 h; cells stimulated with TGF-beta, 500 pg/mL; Potency, µM (series often up to 46.1 µM), for the others: top-dose activity, negative = inhibition, most hits filed as inhibitors; 1,600 tested, 63% active; AID 720534; further: on the % scale 0 is the no-effect control and ±100 the full control effect; nearly all actives have a fitted effect of over 65% in size
HepG2 tox-2 = counter-screen for TGF-b inhibitors: cytotoxicity in HepG2 cells | AID 720535 | HepG2 CAGA-GFP viability, ATP luminescence, 18 h; cells stimulated with TGF-beta, 500 pg/mL | 1,600 tested, 27% active | shares compounds with TGFb inhibitor | Potency, µM (top dose mostly 46.1 µM), for the others: top-dose activity, negative = cytotoxicity, hits mostly inhibitors; further: on the % scale 0 is the no-effect control and ±100 the full control effect; nearly all actives have a fitted effect of over 70% in size
TGFb CCL64 inh = TGF-b inhibition, CCL64 orthogonal assay; shares compounds with TGFb inhibitor; CCL64 CAGA-GFP reporter, TGF-b stimulated, GFP fluorescence, 18 h; Potency, µM (doses to about 46.1 µM), without a hit: at the top dose activity, negative = inhibition, actives largely listed as inhibitors; 1,600 tested, 41% active; AID 720536; further: nearly all actives have a fitted effect of over 65% in size
COP TGFb inh = blocks TGF-b signaling in HepG2 COP reporter. AID 720537. Potency, µM (highest dose often 46.1 µM), for the others: top-dose activity, negative = inhibition, most hits filed as inhibitors. shares compounds with TGFb inhibitor. 1,600 tested, 3% active. HepG2 COP-GFP TGF-b reporter, GFP fluorescence, 18 h; cells stimulated by added recombinant TGF-beta; further: nearly all actives have a fitted effect of over 70% in size
* hit, by the source's call; i = inactive; u = inconclusive; x = not tested or not shown; [ ] = dose if it differs, or a comment. Only some compounds are listed: those with a hit (about 2.7% of all), similar ones and a draw of the others. The call rests on the fitted dose curve; in most records, active means well fitted curve in the direction sought with a large enough effect; inconclusive means small, poorly fitted or top-dose-only effect, or another doubt; inactive means no such curve, though single readings can be large; an effect the other way counts as inactive or inconclusive. Potency means the concentration at half of the fitted maximal effect.

SMILES	TGFb inhibitor	ATXN2 expr inh	HepG2 tox-1	ALOX12 inh	S2 tox	TGFb CAGA inh	HepG2 tox-2	TGFb CCL64 inh	COP TGFb inh
O=C(Nc1cccc(S(=O)(=O)N2CCCCC2)c1)c1ccc2c(=O)n3c(nc2c1)CCCCC3	u	u	3%	-2%	u	x	x	x	x
CC(C)c1ccc(CN2CCN(C(=O)CSc3nnnn3C3CC3)CC2)cc1	u	-34%	-35%	-2%	i	-22%	-22%	1%	8%
Cc1ccc(Nc2nc(-c3cccnc3)nc3ccccc23)cc1	u	u	20µM*	u	u	u	u	u	36%
O=C(Nc1ccccc1)C1=C[C@H](c2ccccc2)C[C@H](OCc2ccc(CO)cc2)O1	4%	4%	-5%	u	i	x	x	x	x
O=C1NC[C@H](c2ccccc2)OC(=O)[C@@H](Cc2ccc(F)cc2)CC/C=C/C[C@H]1CC(=O)N(CCO)Cc1ccccc1	11µM*	14µM*	x	u	11µM*	21µM*	x	u	53%
O=C(NCCCN1CCN(CCCNC(=O)c2ccc(F)cc2)CC1)c1ccc(F)cc1	-6%	12%	-6%	30%	i	x	x	x	x
Cc1ccc(NC(=O)C(C)c2ccc(-c3ccccc3)c(F)c2)cc1 (centres undefined)	10µM*	-26%	-33%	428%	i	-10%	-13%	0%	-2%
COc1cccc(-c2csc(NC3OC(=O)c4c3ccc(OC)c4OC)n2)c1 (centres undefined)	11µM*	81%	-23%	u	u	21µM*	-24%	u	22%
Cc1cccc(N(C(=O)C(F)(F)F)C(C(=O)NC2CCCCC2)c2cccs2)c1 (centres undefined)	-4%	-1%	-16%	4%	i	x	x	x	x
COC(=O)c1ccc(C)c(NS(=O)(=O)c2ccc3ccccc3c2)c1	x	x	x	10%	x	x	x	x	x
O=C(CCc1cccnc1)NCCc1c[nH]c2ccccc12	x	x	x	30%	x	x	x	x	x
Cc1nc(NCc2ccco2)c2c(C)c(C)sc2n1	7.9µM*	11µM*	-37%	u	u	8.2µM*	5.2µM*	-99%	38%
COc1cc(NC(=S)NC(=O)c2cc(C)cc(C)c2)ccc1NC(=O)c1cccs1	-1%	-5%	-3%	u	i	x	x	x	x
O=S(=O)(Nc1cc(Cl)ccc1-n1cncn1)c1ccccc1Cl	-2%	5%	-14%	u	i	x	x	x	x
Cc1cc(Cl)n2c(nc3cc(F)c(F)cc32)c1C#N	6.3µM*	u	-28%	-5%	u	1.3µM*	5.8µM*	1.3µM*	18µM*
O=C(CC1CCCN(c2cnn(CC3CC3)c(=O)c2)C1)NCc1ccccc1Cl (centres undefined)	x	x	x	29%	x	x	x	x	x
Cc1ccc(S(=O)(=O)Cc2nc(-c3ccc(C(=O)NCCCN4CCOCC4)cc3)oc2C)cc1	x	x	x	-5%	x	x	x	x	x
CS/C(=N\S(=O)(=O)c1cccs1)Nc1ccc(F)c(Cl)c1	8.9µM*	-9%	-4%	14%	i	u	-14%	-19%	-7%
CC(=O)Nc1ccc(C(=O)CSc2ncn(-c3ccccc3)n2)cc1	2.8µM*	29%	-22%	u	i	u	-4%	3%	-3%
Cc1cc(Nc2cccc([N+](=O)[O-])c2)n2c(nc3ccccc32)c1C#N	1.6µM*	8.9µM*	-40%	-15%	u	u	u	5.2µM*	33%
Cc1ccc(-c2cc(-c3ccc4c(c3)OCO4)c(C#N)c(N)n2)o1	16%	-12%	-26%	u	i	x	x	x	x
Cc1noc2c(-c3cccnc3NCCN3CCOCC3)cc(-c3ccccc3)nc12	x	x	x	10%[176 µM]	x	x	x	x	x
O=C(Nc1ccccc1)[C@@H]1CC=C[C@@H]2CCN(Cc3ccc(Cl)c(Cl)c3)C(=O)[C@@H]21	13µM*	-24%	-17%	3%	u	21µM*	u	u	47%
C[C@H](CO)N1C[C@H](C)[C@@H](CN(C)C(=O)Nc2ccc(C(F)(F)F)cc2)Oc2ccc(NS(=O)(=O)c3ccccc3)cc2C1=O	6.3µM*	0%	-16%	0%	u	u	1%	u	1%
CCOC(=O)C#CC(CCc1ccccc1)OS(N)(=O)=O (centres undefined)	0.71µM*	9%	-28%	-19%	i	-29%	-6%	u	-22%
SMILES	TGFb inhibitor	ATXN2 expr inh	HepG2 tox-1	ALOX12 inh	S2 tox	TGFb CAGA inh	HepG2 tox-2	TGFb CCL64 inh	COP TGFb inh
Cc1nn(CC(=O)Nc2ccccc2)c(C)c1S(=O)(=O)N1CCC(C)CC1	x	x	x	-33%	x	x	x	x	x
CCn1c(C(=O)NCCc2ccco2)cc2cc(S(=O)(=O)N(C)C)ccc21	x	x	x	-9%	x	x	x	x	x
CCN(CC)c1ccc(CNC(=O)c2scnc2C)cn1	x	x	x	-3%	x	x	x	x	x
COc1ccc(CC(N)c2csc(NC(=O)Nc3ccccc3C(C)C)n2)cc1 (centres undefined)	5.6µM*	u	-106%	-29%	u	u	u	u	u
Cc1ccc(Cl)cc1NC(=O)C[n+]1ccc(Cc2ccc([N+](=O)[O-])cc2)cc1	-25%	-20%	-20%	u	i	x	x	x	x
CCCCCCCCCC[n+]1cccc2cc(Cl)ccc21	u	x	-84%	x	x	x	x	x	x
CC(C)(O)C#Cc1ccc([C@@H]2C[C@H]3CN(c4ccccc4)C(=O)[C@]34CCCN24)s1	2.2µM*	u	-10%	-12%	u	0.73µM*	u	5.2µM*	16%
